Source: PubChem (National Center for Advancing Translational Sciences (NCATS))
A selection: hits, their analogues and other compounds. The true share with any hit is near 4.6%.
D1 PAM = Potentiators of Human D1 Dopamine Receptor: qHTS. D(1A) dopamine receptor (Homo sapiens), P21728. HEK293 TREx D1 cells, calcium flux, dopamine EC20 potentiation. potentiation, % at 10 µM. hit rate 0.036% among 360,000. AID 504651, 2011; in the data active means potentiation above about 30%; further: 0% is about no effect
TRHR PAM = qHTS for Small Molecule Agonists and Allosteric Enhancers of Human TRH Receptor: Primary Screen for Enhancers | enhancement, % at 2 µM | hit rate 0.66% among 360,000 | Thyrotropin-releasing hormone receptor (Homo sapiens), P34981 | TRHR cells, fluo-8 calcium fluorescence, EC20 TRH enhancement | AID 493056, 2011; in the data active means enhancement above about 30%; further: 0% is about no effect
Target sequence (P34981 whole entry, looked up): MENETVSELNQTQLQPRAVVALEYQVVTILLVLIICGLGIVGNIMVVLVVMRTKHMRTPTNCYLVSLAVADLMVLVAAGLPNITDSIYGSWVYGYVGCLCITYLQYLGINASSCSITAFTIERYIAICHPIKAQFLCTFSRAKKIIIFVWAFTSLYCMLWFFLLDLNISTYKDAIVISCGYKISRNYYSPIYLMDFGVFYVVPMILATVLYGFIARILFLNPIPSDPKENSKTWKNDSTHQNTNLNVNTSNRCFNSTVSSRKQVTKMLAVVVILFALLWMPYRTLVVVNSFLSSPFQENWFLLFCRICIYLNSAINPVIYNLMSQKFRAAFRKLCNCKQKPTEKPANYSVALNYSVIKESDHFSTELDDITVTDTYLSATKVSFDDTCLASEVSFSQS
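Enhancer read-out: after compound pinning and an initial kinetic agonist-mode read, an EC20 of TRH (10 nM final) was injected and fluo-8 calcium signal (Ex 480/Em 530) followed at 1 s/cycle for 100 cycles in TRHR-expressing cells.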
D1 antag = Antagonist of Human D 1 Dopamine Receptor: qHTS; HEK293 TREx D1 cells, calcium flux, dopamine EC80; hits give low values; activity change, negative = inhibition, % at 10 µM; hit rate 3.2% among 360,000; in the data active means activity change below about -30%; further: on the % scale 0 is the no-effect control and ±100 the full control effect
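Calcium flux readout: force-coupled, inducible Hek293 Trex D1 line, cells induced overnight at 30 C with tetracycline, dye-loaded 30–90 min at RT. Antagonism scored against EC80 dopamine challenge given 180 s after compound.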
TRHR ag = qHTS for Small Molecule Agonists and Allosteric Enhancers of Human TRH Receptor: Primary Screen for Agonists; Thyrotropin-releasing hormone receptor (Homo sapiens), P34981; TRHR cells, calcium flux fluo-8, FDSS agonist mode; activation, % at 2 µM; AID 493084, 2011; hit rate 0.18% among 360,000; further: 0% is about no effect
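TRHR-expressing cells loaded with fluo-8 calcium dye; 23 nL library compound pin-transferred, kinetic FDSS fluorescence (Ex 480/Em 530) recorded about 180 s for agonist-induced calcium release, before a 10 nM TRH EC20 addition for potentiator mode.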
D1 agonist = Allosteric Agonists of the Human D1 Dopamine Receptor: qHTS; AID 504660, 2011; activation, % at 2 µM; hit rate 1% among 360,000; HEK293 T-REx D1 cells, calcium flux, agonist mode; further: 0% is about no effect
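Tetracycline-induced HEK293 TREx D1 cells, force-coupled to calcium signalling, were dye-loaded with a no-wash calcium kit. Compound was pin-added after a 10 s baseline. Fluorescence was read kinetically at 1 cycle/s for 180 s, with calcium rises flagged as agonism.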
* marks the source's active call; other numbers are inactive results; x = no result given. Unless noted, no stated cut-off is given here; in the data, active means activation above about 30%; inactive means the rest.

SMILES | D1 PAM | TRHR PAM | D1 antag | TRHR ag | D1 agonist
Cc1cc(C)n(C(C)CC(=O)NCc2ccc(Cl)cc2)n1 (stereo unspecified) | -6 | 3 | -7 | 0 | 0
Cc1c(N=C2Nc3cccc4cccc2c34)c(=O)n(-c2ccccc2)n1C | -6 | 6 | -8 | 10 | 36*
CN(Cc1ccccc1)c1oc(COc2ccccc2F)nc1C#N | x | 5 | -33* | -1 | 29
O=C(CC1N=C2c3ccccc3N=C(SCc3cccc(Cl)c3)N2C1=O)NC1CCCCC1 (stereo unspecified) | 0 | -4 | -11 | 0 | 1
c1ccc(NC2=NCCN2CCCC2CCCCC2)cc1 | -3 | -2 | -5 | 1 | 33*
COCCn1c(CCC(=O)Nc2ccc(C)c(Cl)c2)nc2cccnc21 | 3 | 0 | 0 | -1 | -2
CC(C)NC[C@@H](O)c1ccc(O)c(O)c1 | 5 | 10 | -32* | 0 | 0
CCOc1ccccc1CN1CCC(CO)(CCOc2ccccc2)CC1 | -1 | 5 | 16 | 0 | 30*
CN1CCC(N(C)S(=O)(=O)c2ccc(NC(=O)COc3ccc(Br)cc3Cl)cc2)CC1 | -16 | -6 | -44* | 4 | 31*
COc1ccc(C(=O)Nc2n[nH]c(-c3ccncc3)n2)cc1 | -3 | 1 | -47* | 0 | 4
CCCCCCCCCCCCCCCC(=O)OC(CC(=O)O)C[N+](C)(C)C (stereo unspecified) | -7 | -11 | -34* | 0 | 75*
CN(C)C(/C=C/Nc1ccccc1F)=C(C#N)C#N | -2 | 14 | -34* | 0 | 2
COc1cc(C2C(C#N)=C(C)NC3=C2C(=O)c2ccccc23)cc(OC)c1OC (stereo unspecified) | -6 | -3 | -53* | 0 | 0
OCCCc1nc2n(n1)C(c1cccs1)C=C(c1ccc(Br)cc1)N2 (stereo unspecified) | 4 | -3 | 4 | 45* | 40*
Cc1cc(C)cc(NC(=O)CN2CCN(c3ccccc3)CC2)c1 | -4 | 8 | -32* | -1 | 0
O=C(O)c1ccc(Cl)c(NC(=O)C2CCCN2S(=O)(=O)c2cccc3nsnc23)c1 (stereo unspecified) | -2 | -7 | -40* | 0 | 0
CN1CCN(c2ccc(Cl)cc2NC(=O)CN2C(=O)NC(C)(c3ccccc3)C2=O)CC1 (stereo unspecified) | -3 | -5 | -10 | 0 | -1
CCCCN(C)CCCNC(=O)Cn1ncc2c3ccccc3n(Cc3ccccc3F)c2c1=O | -4 | 6 | 6 | 3 | 9
Cc1cc(C)cc(-n2c(C)cc(C(=O)C(=O)Nc3ccccc3F)c2C)c1 | -3 | -3 | 4 | 0 | 1
CCOC(=O)N1CCC(N2Cc3cccc(C(=O)Nc4ccc(F)cc4)c3C2=O)CC1 | -2 | -2 | -53* | 0 | 0
O=C(NN=C1CCCCCC1)c1c[nH]c2ccccc12 | -11 | 25 | -46* | 1 | -1
Cc1ccc(-n2nc3c(N4CCCC(C(=O)NCc5ccccc5C)C4)nnc(C)c3c2C)cc1 (stereo unspecified) | 53* | 2 | 17 | 0 | 44*
CCOc1ccc(N(CC)S(=O)(=O)N2CCCC(C(=O)Nc3ccc(NC(C)=O)cc3)C2)cc1 (stereo unspecified) | -3 | 5 | 12 | 1 | 2
CCCCC(CC)CNC(=O)c1ccc(Cn2c(=O)[nH]c3cc(OC)c(OC)cc3c2=O)cc1 (stereo unspecified) | 0 | 8 | -7 | 1 | 4
Cc1cccc(N2CCN(C(=O)c3cccn4c(=O)c5cc(Cl)ccc5nc34)CC2C)c1 (stereo unspecified) | 4 | 16 | -1 | 0 | 0
SMILES | D1 PAM | TRHR PAM | D1 antag | TRHR ag | D1 agonist
Fc1ccc(-c2cc(C(F)(F)F)nc(NCc3ccccc3)n2)cc1 | 1 | -3 | -3 | -1 | 36*
Cn1c(/C(C#N)=C/C2CC=CCC2)nc2ccccc21 (stereo unspecified) | -12 | -1 | 6 | -1 | 3
O=C(C1CCN(S(=O)(=O)Cc2ccccc2)CC1)N1CCN(c2ccc(F)cc2)CC1 | -3 | -4 | -9 | 0 | -1
O=C(NCc1ccccc1)C(c1ccccc1)N(Cc1ccc2c(c1)OCO2)C(=O)Cc1cccs1 (stereo unspecified) | -6 | 7 | -7 | -1 | 34*
CCCCNC(=O)C1CC(=O)N(C2CCCCC2)C1 (stereo unspecified) | 1 | 11 | 136 | 0 | 31*
Cc1cc2ncc(-c3cccs3)nc2cc1C | -3 | 31* | -6 | 0 | 0
CCOC(=O)CCCCC(=O)c1[nH]c(=O)[nH]c1CSc1nnc2c3cc(Br)ccc3n(C)c2n1 | -1 | 1 | -33* | -1 | 3
O=S(=O)(c1ccc(F)cc1)N1CCN(c2nc(-c3cccc(Br)c3)nc3ccccc23)CC1 | 14 | -3 | -22 | -1 | 2
CCc1nc2c(c(=O)c3ccccc3n2C)c(=O)n1C1CCCCCC1 | -2 | -10 | -28 | 39* | 195*
C=CCc1cc(OC)ccc1OCCOCCN1CCc2ccccc2C1 | -11 | 0 | -43* | 0 | 11
CCOC(=O)c1cccc(NC(=O)CCC(=O)N2CC(C)Oc3ccc(C)cc32)c1 (stereo unspecified) | 0 | 14 | 10 | -1 | -2
COc1ccc(NC(=S)N/N=C2/CCCc3c(C)cc(C)cc32)cc1 | 4 | -1 | -40* | 0 | 1
CN(C(=O)COC(=O)c1cccc(Cl)c1)C1CCS(=O)(=O)C1 (stereo unspecified) | -2 | 6 | 16 | 2 | 0
CCOc1cc(CNc2ccc(S(N)(=O)=O)cc2)cc(Cl)c1OC | 2 | 6 | -9 | 0 | 2
CC(Oc1ccc(C#N)cc1)C(=O)Nc1ccc(-n2cnnn2)cc1 (stereo unspecified) | -7 | 22 | -15 | 6 | 55*
O=C(Cn1cnc2c(cnn2-c2ccccc2)c1=O)N1CCOCC1 | 4 | 7 | -9 | 0 | 3
Cc1cc2n(n1)CCC(=O)N2Cc1ccc(C(=O)Nc2cccc(C(F)(F)F)c2)cc1 | -2 | -2 | -24 | 0 | 0
c1ccc(N2CCN(c3nc(NCc4ccco4)c4ccccc4n3)CC2)cc1 | -16 | 3 | -78* | 0 | 1
Cc1ccc(C(=O)N(Cc2ccc(N(C)C)cc2)CC2CCCO2)cc1 (stereo unspecified) | 1 | 0 | -15 | -1 | -2
